Results: ChEMBL document CHEMBL4513216, “Probing the Open Global Health Chemical Diversity Library for Multistage-Active Starting Points for Next-Generation Antimalarials” (ACS Infect Dis, 2020)
Out of some 68,000 compounds screened, about 2,700 (4%) showed an effect of 50% or more. For the sample, strong results were picked, then their nearest neighbours and some compounds at random.

Test system: Plasmodium berghei
Assay: Screen against P. berghei liver stage (PbLuc), transformed with Luciferase, at 2uM
Assay type: functional, HepG2
Conditions: tested at 2 uM

SMILES	INHIBITION [%]
CC1CCN(CCCNS(=O)(=O)c2cc(F)cc(F)c2)CC1	14.52
CNC(=O)c1noc(CN2CC[C@](C)(O)[C@H](C)C2)n1	-44.85
CC(C)Cc1cc(NC(=O)c2ccc(=O)[nH]n2)n(C)n1	-19.76
N#Cc1ccc(CN2CCCN(CCCn3cncn3)CC2)cc1	65.3
NC(=O)CSCCC(=O)NCC1CC1	37.87
CN(C)C(=O)c1cn[nH]c1C1(C)CCCN(Cc2ccccn2)C1 (stereo not given)	70.33
Cc1cc(-c2nnn(CCC(N)=O)n2)ccc1F	5
CCCC(=O)NCc1cc(Br)c(OC)c(OC)c1	0.63
CC(CO)N(C)C(=O)c1cn(-c2ccc(Br)cc2)cn1 (stereo not given)	-33.03
O=C(Cn1cccn1)N(CCO)CCSc1ccc(Cl)cc1	-5.53
O=C1CCC[C@]2(CN(S(=O)(=O)N3CCCCC3)C[C@H]2c2cccnc2)N1	-0.64
O=C(Nc1ccncc1)C1=NN(c2ccccc2)C(=O)CN1	17.59
Cc1cc(NC(=O)NCc2ccccn2)n(C)n1	29.11
Cc1cc(=O)n(C)cc1NC(=O)CC1CCC1	-54.44
O=C(O)C1(Cc2ccc(F)cc2F)CCCN(Cc2ccncc2)C1 (stereo not given)	43.57
CC(C)N(CCNC(=O)c1ccc(S(=O)(=O)NC2CC2)cc1)C(C)C	58.12
Cn1ccc2c(C(=O)N3CCC(C(N)=O)CC3)cccc21	40.31
c1ccc(CN2CCNCC(Cc3cnccn3)C2)cc1 (stereo not given)	6.19
Cc1cc(N(C)C)nc(C2(C)CCCN2C(=O)c2cncnc2C)n1 (stereo not given)	14.05
O=C(Cc1cccc2ccccc12)N1CCC(Nc2cccnn2)CC1	-58.05
O=C1NCCN2CCN(C(=O)NCCc3ccccc3)CC12 (stereo not given)	33.48
Cc1ccc(-c2cn(C3CCN(C(=O)[C@H]4CCCO4)CC3)nn2)cc1	74.44
Cn1cc(CN2CCc3c(CNC(=O)C4CC4)cncc3C2)cn1	-5.13
c1cnc(N2C[C@H]3CCN(CC4CC4)C[C@H]3C2)cn1	11.56
Cc1ncc(CNCC2CCC(C(N)=O)CC2)n1-c1ccccc1 (stereo not given)	72.05
CC(C)(C)n1ncc2c1NC(=O)CC2c1ccc(C#N)cc1 (stereo not given)	7.42
CCCc1ccc(C(=O)N2Cc3c(Cn4ccnc4)nn(C)c3C2)cc1	1.81
COc1ccccc1CN1C[C@@H]2COC[C@]2(COCc2ccncc2)C1	38.11
CC(C)(CO)CCCNC(=O)NC1(C)Cc2ccccc2C1	29.87
O=C(O)CSc1nnc(-c2cn[nH]c2)n1-c1ccccc1C(F)(F)F	71.98
